Results published in PubChem BioAssay (NCATS).
Inconclusive results are not listed. A call without a number means that no potency is given here. Values without a mark were called inactive. Calls of active or inactive are those of the source. The call rests on the fitted dose curve; in most records, active means well fitted curve in the direction sought with a large enough effect; inconclusive means small, poorly fitted or top-dose-only effect, or another doubt; inactive means no such curve, though single readings can be large; an effect the other way counts as inactive or inconclusive. Positions of bridges follow the written chain, without caps; N, C: chain ends. Non-standard residues stand in square brackets, D forms with d. Residues, ends and D or L forms follow the SMILES beside them. ξ: configuration not given here. *: point of attachment. Octanoyl(6-Me) = CCC(C)CCCCC(=O)*; ξThr(3R) = C[C@@H](O)C(N)C(=O)O; dDab = NCC[C@@H](N)C(=O)O; Dab = NCC[C@H](N)C(=O)O

Key:
[1] = Quantitative High-Throughput drug screen in 47 multiple myeloma cell lines against the NCATS MIPE library collection: KMM1_JCRB cell viability assay (AID 1918960); further: nearly all actives have a fitted effect of over 30% in size
Method in brief: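 Here, 48 h treatment with MIPE 4.0 agents at 37 °C preceded an ATP luminescence read. Plating density was 500 cells per well.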

[2] = Quantitative High-Throughput drug screen in 47 multiple myeloma cell lines against the NCATS MIPE library collection: JIM3_ECACC cell viability assay (AID 1918963; further: nearly all actives have a fitted effect of over 35% in size)
Method in brief: (§1)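 Myeloma cell lines, 500 cells per well, exposed to MIPE 4.0 library compounds for 48 h at 37C, 5% CO2. Viability from ATP by CellTiter-Glo luminescence; normalised to DMSO (100%) and media-only (0%) wells.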

[3] = Quantitative High-Throughput drug screen in 47 multiple myeloma cell lines against the NCATS MIPE library collection: INA6_PLB cell viability assay (AID 1918965; further: nearly all actives have a fitted effect of over 55% in size)
Method in brief: as §1

[4] = Quantitative High-Throughput drug screen in 47 multiple myeloma cell lines against the NCATS MIPE library collection: H1112_PLB cell viability assay (AID 1918967; further: nearly all actives have a fitted effect of over 30% in size)
Method in brief: (§2)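 qHTS of the MIPE 4.0 collection: 500 myeloma cells/well, 48 h drug exposure at 37C in 5% CO2, then CellTiter-Glo for 5 min at room temperature before luminescence reading.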

[5] = Quantitative High-Throughput drug screen in 47 multiple myeloma cell lines against the NCATS MIPE library collection: Karpas25_ECACC cell viability assay (AID 1918968; further: nearly all actives have a fitted effect of over 35% in size)
Method in brief: as §2

[6] = Quantitative High-Throughput drug screen in 47 multiple myeloma cell lines against the NCATS MIPE library collection: KMS27_JCRB cell viability assay (AID 1918970); conditions: KMS27 myeloma cells, CellTiter-Glo ATP viability, 48 h; viability (% of DMSO): at 45.8 µM (top of the series); further: nearly all actives have a fitted effect of over 30% in size
Method in brief: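 KMS27_JCRB myeloma cells, 500 per well, exposed 48 h at 37 C, 5% CO2 to MIPE 4.0 compounds. Viability from ATP by CellTiter-Glo luminescence, normalized to DMSO (100%) and medium-only (0%) wells.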

[7] = Quantitative High-Throughput drug screen in 47 multiple myeloma cell lines against the NCATS MIPE library collection: JIM1_ECACC cell viability assay (AID 1918964)
Method in brief: as §2

[8] = Quantitative High-Throughput drug screen in 47 multiple myeloma cell lines against the NCATS MIPE library collection: JJN3_DSMZ cell viability assay (AID 1918966; further: nearly all actives have a fitted effect of over 50% in size)
Method in brief: as §2
Potency means the concentration at half of the fitted maximal effect.

Row | Compound | Potency [1] | Potency [2] | Potency [3] | Potency [4] | Potency [5] | Potency [6] | Potency [7] | Potency [8]
1 | Nc1cccc2c1C(=O)N(C1CCC(=O)NC1=O)C2=O (stereo not drawn) | inactive | 0.0935 µM (active) | 4180 nM (active) | inactive | 8.33 µM (active) | inactive | – | –
2 | CN(N=O)C(=O)N[C@H]1C(O)OC(CO)[C@@H](O)[C@H]1O (stereo partly drawn) | inactive | inactive | – | inactive | inactive | – | – | –
3 | CC(C)(C)[N+]([O-])=Cc1ccc(S(=O)(=O)O)cc1S(=O)(=O)O | inactive | inactive | – | – | inactive | inactive | inactive | –
4 | C[C@@H]1C(=O)O[C@H]2CC34[C@H]5C[C@@H](C(C)(C)C)C36[C@H](OC(=O)[C@@H]6O)O[C@@]4(C(=O)O5)[C@]21O (stereo partly drawn) | inactive | inactive | inactive | inactive | inactive | – | inactive | –
5 | CC1(C)CC(O)CC(C)(C)N1[O] | inactive | – | inactive | – | inactive | inactive | inactive | –
6 | CCOC(=O)C1=C(C)NC(=S)NC1c1cccc(O)c1 (stereo not drawn) | 469 nM (active) | 0.0372 µM (active) | 26.4 nM (active) | – | 0.0296 µM (active) | 46.9 nM (active) | 296 nM (active) | –
7 | Cn1cc(C[C@@H](N)C(=O)O)c2ccccc21 | inactive | inactive | – | – | inactive | inactive | – | –
8 | CCCCOc1ccc(C(=O)Nc2ccc(F)cc2F)cc1 | inactive | inactive | – | – | inactive | inactive | inactive | –
9 | C[C@H](CCC(=O)O)[C@H]1CC[C@H]2[C@@H]3[C@H](O)C[C@@H]4C[C@H](O)CC[C@]4(C)[C@@H]3CC[C@]12C | inactive | inactive | inactive | inactive | inactive | inactive | – | –
10 | OC[C@@H](O)[C@@H](O)[C@H](O)[C@@H](O)CO | inactive | – | inactive | – | inactive | inactive | inactive | inactive
11 | C[C@@H]1[C@H](C)CC[C@]2(C(=O)O)CC[C@]3(C)C(=CC[C@@H]4[C@@]5(C)C[C@@H](O)[C@H](O)[C@@](C)(CO)[C@H]5CC[C@]43C)[C@@H]12 | inactive | inactive | – | – | inactive | inactive | – | –
12 | CCC(C)CCCCC(=O)N[C@@H](CCN)C(=O)NC(C(=O)N[C@H](CCN)C(=O)N[C@@H]1CCNC(=O)C([C@@H](C)O)NC(=O)[C@@H](CCN)NC(=O)[C@@H](CCN)NC(=O)[C@@H](CC(C)C)NC(=O)[C@H](Cc2ccccc2)NC(=O)[C@H](CCN)NC1=O)[C@@H](C)O (stereo partly drawn) ({Octanoyl(6-Me)}-[Dab][ξThr(3R)][dDab][dDab][Dab]F[dL][dDab][dDab][ξThr(3R)]; lactam 4-C) | inactive | inactive | – | – | – | inactive | inactive | inactive
13 | C[N+]1(C)[C@@H]2C[C@@H](OC(=O)C(O)(c3cccs3)c3cccs3)C[C@H]1[C@@H]1O[C@@H]12 | inactive | inactive | inactive | – | inactive | inactive | – | inactive
14 | CC(C)c1cc(C(C)C)c(CC(=O)NS(=O)(=O)Oc2c(C(C)C)cccc2C(C)C)c(C(C)C)c1 | 4690 nM (active) | 7.43 µM (active) | – | inactive | – | – | – | –
15 | CC(=O)O[C@H]1C[C@@H]2CC[C@H]3[C@H]4C[C@H]([N+]5(C)CCCCC5)[C@@H](OC(C)=O)[C@@]4(C)CC[C@@H]3[C@@]2(C)C[C@H]1[N+]1(C)CCCCC1 | inactive | inactive | inactive | – | inactive | inactive | inactive | –
16 | N#CNC(=NCCCCCCOc1ccc(Cl)cc1)Nc1ccncc1 | 5.9 nM (active) | – | – | – | inactive | 1 nM (active) | 29.6 nM (active) | 10.5 nM (active)
17 | O=C1c2c(O)cccc2[C@@H]([C@@H]2O[C@H](CO)[C@@H](O)[C@H](O)[C@H]2O)c2cc(CO)cc(O)c21 | inactive | inactive | inactive | – | inactive | inactive | – | –
18 | Nc1nc(=O)n([C@H]2C[C@H](O)[C@@H](CO)O2)cc1F | 7.4 nM (active) | 1.32 µM (active) | 29.6 nM (active) | inactive | inactive | 41.8 nM (active) | – | inactive
19 | Nc1ccn(C2CO[C@H](CO)O2)c(=O)n1 (stereo partly drawn) | inactive | 3.32 µM (active) | – | – | inactive | inactive | – | –
20 | NC[C@H]1O[C@H](O[C@H]2[C@@H](O)[C@@H](O[C@H]3O[C@H](CO)[C@@H](O)[C@H](N)[C@@H]3O)[C@H](N)C[C@@H]2N)[C@H](N)C[C@H]1O | inactive | inactive | – | inactive | inactive | inactive | – | 1870 nM (active)
21 | Cc1onc(-c2ccccc2)c1C(=O)N[C@@H]1C(=O)N2[C@@H](C(=O)O)C(C)(C)S[C@@H]12 | inactive | inactive | – | inactive | inactive | – | inactive | –
22 | COC(=O)C1C2CC3c4[nH]c5cc(OC)ccc5c4CCN3CC2CC(OC(=O)c2cc(OC)c(OC)c(OC)c2)C1OC (stereo not drawn) | 20900 nM (active) | 26.4 µM (active) | – | 16.6 µM (active) | 23.5 µM (active) | – | – | –
